Assay results taken from PubChem BioAssay AID588753 (Vanderbilt Specialized Chemistry Center, 2011).
Calls of active or inactive are those of the source. No rule for the calls is given here.

Experiment: PubChem AID 588753
Conditions: Ricerca radioligand binding panel, % inhibition, at 10 µM, stronger effect = higher value

Work on `C[C@@H](NC(=O)c1ccc(C#Cc2cccc(F)c2)cn1)C(C)(C)O` yielded an inhibition (L-type Ca channel DHP site) of 22%, an inhibition (NMDA phencyclidine site) of 25% and an inhibition (adenosine A2a binding) of 12%. The inhibition (adrenergic alpha1A binding) was 18%, the inhibition was 8% (inactive) and the inhibition (dopamine transporter binding) was 8%. It also gave an inhibition (hERG binding) of -2%, an inhibition (leukotriene CysLT1 binding) of 17% and an inhibition (norepinephrine transporter binding) of 9%. It also gave an inhibition (purinergic P2XY binding) of 24%, an inhibition (serotonin 5-HT2B binding) of 36% and an inhibition (serotonin transporter binding) of 6%. It also gave an inhibition (sigma 1 binding) of 31%.
